# Source: the supplement of paper PMC4466140
# Target: AgAbp1
# Assay: SPOT peptide array binding signal intensity (averaged, normalized) (arbitrary units (background-subtracted, floor 0; scale differs between SH3 domains)); higher = stronger binding of the SH3 domain to the peptide
# Procedure, shortened: (§1)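 SH3 domains from four yeast species were expressed as GST fusions in E. coli BL21(DE3) and purified on glutathione Sepharose. Each was incubated at 10 μg/ml overnight at 4°C in TBS-based blocking buffer on cellulose membranes bearing synthetic 15-mer peptides, in which serines replaced cysteines. Bound protein was detected with anti-GST antibody, an HRP anti-mouse secondary and luminol, then imaged and quantified with Genespotter. The binding signal is the normalized, background-subtracted spot intensity averaged over replicates, in arbitrary units that are not the same from one domain to another.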
row,Binder,SPOT peptide array binding signal intensity
1,GKKVRPLLVLLLSRA,≤ 0

# Target: AgBbc1
# Assay: as above
# Procedure, shortened: as §1
row,Binder,SPOT peptide array binding signal intensity
1,GKKVRPLLVLLLSRA,≤ 0

# Target: AgBem1-D1
# Assay: as above
# Procedure, shortened: as §1
row,Binder,SPOT peptide array binding signal intensity
1,GKKVRPLLVLLLSRA,≤ 0

# Target: AgBzz1-D1
# Assay: as above
# Procedure, shortened: as §1
row,Binder,SPOT peptide array binding signal intensity
1,GKKVRPLLVLLLSRA,23.5

# Target: AgBzz1-D2
# Assay: as above
# Procedure, shortened: as §1
row,Binder,SPOT peptide array binding signal intensity
1,GKKVRPLLVLLLSRA,2

# Target: AgCyk3
# Assay: as above
# Procedure, shortened: as §1
row,Binder,SPOT peptide array binding signal intensity
1,GKKVRPLLVLLLSRA,5

# Target: AgFus1
# Assay: as above
# Procedure, shortened: as §1
row,Binder,SPOT peptide array binding signal intensity
1,GKKVRPLLVLLLSRA,3030

# Target: AgHof1
# Assay: as above
# Procedure, shortened: as §1
row,Binder,SPOT peptide array binding signal intensity
1,GKKVRPLLVLLLSRA,0.5

# Target: AgHse1
# Assay: as above
# Procedure, shortened: as §1
row,Binder,SPOT peptide array binding signal intensity
1,GKKVRPLLVLLLSRA,1180

# Target: AgLsb1
# Assay: as above
# Procedure, shortened: as §1
row,Binder,SPOT peptide array binding signal intensity
1,GKKVRPLLVLLLSRA,≤ 0

# Target: AgLsb4
# Assay: as above
# Procedure, shortened: as §1
row,Binder,SPOT peptide array binding signal intensity
1,GKKVRPLLVLLLSRA,702

# Target: AgMyo5
# Assay: as above
# Procedure, shortened: as §1
row,Binder,SPOT peptide array binding signal intensity
1,GKKVRPLLVLLLSRA,≤ 0

# Target: AgNbp2
# Assay: as above
# Procedure, shortened: as §1
row,Binder,SPOT peptide array binding signal intensity
1,GKKVRPLLVLLLSRA,280

# Target: AgRvs167
# Assay: as above
# Procedure, shortened: as §1
row,Binder,SPOT peptide array binding signal intensity
1,GKKVRPLLVLLLSRA,1.5

# Target: AgSho1
# Assay: as above
# Procedure, shortened: as §1
row,Binder,SPOT peptide array binding signal intensity
1,GKKVRPLLVLLLSRA,795

# Target: AgSla1-D1-D2
# Assay: as above
# Procedure, shortened: as §1
row,Binder,SPOT peptide array binding signal intensity
1,GKKVRPLLVLLLSRA,≤ 0

# Target: AgSla1-D3
# Assay: as above
# Procedure, shortened: as §1
row,Binder,SPOT peptide array binding signal intensity
1,GKKVRPLLVLLLSRA,1

# Target: CaAbp1-D1
# Assay: as above
# Procedure, shortened: as §1
row,Binder,SPOT peptide array binding signal intensity
1,GKKVRPLLVLLLSRA,208

# Target: CaAbp1-D2
# Assay: as above
# Procedure, shortened: as §1
row,Binder,SPOT peptide array binding signal intensity
1,GKKVRPLLVLLLSRA,134

# Target: CaBbc1
# Assay: as above
# Procedure, shortened: as §1
row,Binder,SPOT peptide array binding signal intensity
1,GKKVRPLLVLLLSRA,0.5

# Target: CaBem1-D1
# Assay: as above
# Procedure, shortened: as §1
row,Binder,SPOT peptide array binding signal intensity
1,GKKVRPLLVLLLSRA,≤ 0

# Target: CaBzz1-D1
# Assay: as above
# Procedure, shortened: as §1
row,Binder,SPOT peptide array binding signal intensity
1,GKKVRPLLVLLLSRA,45

# Target: CaBzz1-D2
# Assay: as above
# Procedure, shortened: as §1
row,Binder,SPOT peptide array binding signal intensity
1,GKKVRPLLVLLLSRA,8

# Target: CaCyk3
# Assay: as above
# Procedure, shortened: as §1
row,Binder,SPOT peptide array binding signal intensity
1,GKKVRPLLVLLLSRA,9

# Target: CaFus1
# Assay: as above
# Procedure, shortened: as §1
row,Binder,SPOT peptide array binding signal intensity
1,GKKVRPLLVLLLSRA,3530

# Target: CaHof1
# Assay: as above
# Procedure, shortened: as §1
row,Binder,SPOT peptide array binding signal intensity
1,GKKVRPLLVLLLSRA,1.5

# Target: CaHse1
# Assay: as above
# Procedure, shortened: as §1
row,Binder,SPOT peptide array binding signal intensity
1,GKKVRPLLVLLLSRA,120

# Target: CaLsb1
# Assay: as above
# Procedure, shortened: as §1
row,Binder,SPOT peptide array binding signal intensity
1,GKKVRPLLVLLLSRA,≤ 0

# Target: CaLsb4
# Assay: as above
# Procedure, shortened: as §1
row,Binder,SPOT peptide array binding signal intensity
1,GKKVRPLLVLLLSRA,7.5

# Target: CaMyo5
# Assay: as above
# Procedure, shortened: as §1
row,Binder,SPOT peptide array binding signal intensity
1,GKKVRPLLVLLLSRA,≤ 0

# Target: CaNbp2
# Assay: as above
# Procedure, shortened: as §1
row,Binder,SPOT peptide array binding signal intensity
1,GKKVRPLLVLLLSRA,1520

# Target: CaRvs167
# Assay: as above
# Procedure, shortened: as §1
row,Binder,SPOT peptide array binding signal intensity
1,GKKVRPLLVLLLSRA,28.3

# Target: CaRvs167-3
# Assay: as above
# Procedure, shortened: as §1
row,Binder,SPOT peptide array binding signal intensity
1,GKKVRPLLVLLLSRA,50.8

# Target: CaSho1
# Assay: as above
# Procedure, shortened: as §1
row,Binder,SPOT peptide array binding signal intensity
1,GKKVRPLLVLLLSRA,562

# Target: CaSla1-D1-D2
# Assay: as above
# Procedure, shortened: as §1
row,Binder,SPOT peptide array binding signal intensity
1,GKKVRPLLVLLLSRA,≤ 0

# Target: CaSla1-D3
# Assay: as above
# Procedure, shortened: as §1
row,Binder,SPOT peptide array binding signal intensity
1,GKKVRPLLVLLLSRA,28

# Target: ScAbp1
# Assay: as above
# Procedure, shortened: as §1
row,Binder,SPOT peptide array binding signal intensity
1,GKKVRPLLVLLLSRA,3.5

# Target: ScBbc1
# Assay: as above
# Procedure, shortened: as §1
row,Binder,SPOT peptide array binding signal intensity
1,GKKVRPLLVLLLSRA,≤ 0

# Target: ScBem1-D1
# Assay: as above
# Procedure, shortened: as §1
row,Binder,SPOT peptide array binding signal intensity
1,GKKVRPLLVLLLSRA,≤ 0

# Target: ScBzz1-D1
# Assay: as above
# Procedure, shortened: as §1
row,Binder,SPOT peptide array binding signal intensity
1,GKKVRPLLVLLLSRA,18

# Target: ScBzz1-D2
# Assay: as above
# Procedure, shortened: as §1
row,Binder,SPOT peptide array binding signal intensity
1,GKKVRPLLVLLLSRA,104

# Target: ScCyk3
# Assay: as above
# Procedure, shortened: as §1
row,Binder,SPOT peptide array binding signal intensity
1,GKKVRPLLVLLLSRA,41

# Target: ScFus1
# Assay: as above
# Procedure, shortened: as §1
row,Binder,SPOT peptide array binding signal intensity
1,GKKVRPLLVLLLSRA,1690

# Target: ScHof1
# Assay: as above
# Procedure, shortened: as §1
row,Binder,SPOT peptide array binding signal intensity
1,GKKVRPLLVLLLSRA,≤ 0

# Target: ScHse1
# Assay: as above
# Procedure, shortened: as §1
row,Binder,SPOT peptide array binding signal intensity
1,GKKVRPLLVLLLSRA,1540

# Target: ScLsb1
# Assay: as above
# Procedure, shortened: as §1
row,Binder,SPOT peptide array binding signal intensity
1,GKKVRPLLVLLLSRA,≤ 0

# Target: ScLsb2
# Assay: as above
# Procedure, shortened: as §1
row,Binder,SPOT peptide array binding signal intensity
1,GKKVRPLLVLLLSRA,≤ 0

# Target: ScLsb3
# Assay: as above
# Procedure, shortened: as §1
row,Binder,SPOT peptide array binding signal intensity
1,GKKVRPLLVLLLSRA,97

# Target: ScLsb4
# Assay: as above
# Procedure, shortened: as §1
row,Binder,SPOT peptide array binding signal intensity
1,GKKVRPLLVLLLSRA,≤ 0

# Target: ScMyo3
# Assay: as above
# Procedure, shortened: as §1
row,Binder,SPOT peptide array binding signal intensity
1,GKKVRPLLVLLLSRA,≤ 0

# Target: ScMyo5
# Assay: as above
# Procedure, shortened: as §1
row,Binder,SPOT peptide array binding signal intensity
1,GKKVRPLLVLLLSRA,≤ 0

# Target: ScNbp2
# Assay: as above
# Procedure, shortened: as §1
row,Binder,SPOT peptide array binding signal intensity
1,GKKVRPLLVLLLSRA,237

# Target: ScPex13
# Assay: as above
# Procedure, shortened: as §1
row,Binder,SPOT peptide array binding signal intensity
1,GKKVRPLLVLLLSRA,≤ 0

# Target: ScRvs167
# Assay: as above
# Procedure, shortened: as §1
row,Binder,SPOT peptide array binding signal intensity
1,GKKVRPLLVLLLSRA,9.67

# Target: ScSho1
# Assay: as above
# Procedure, shortened: as §1
row,Binder,SPOT peptide array binding signal intensity
1,GKKVRPLLVLLLSRA,1560

# Target: ScSla1-D1-D2
# Assay: as above
# Procedure, shortened: as §1
row,Binder,SPOT peptide array binding signal intensity
1,GKKVRPLLVLLLSRA,≤ 0

# Target: ScSla1-D3
# Assay: as above
# Procedure, shortened: as §1
row,Binder,SPOT peptide array binding signal intensity
1,GKKVRPLLVLLLSRA,5.5

# Target: SpAbp1-D1
# Assay: as above
# Procedure, shortened: as §1
row,Binder,SPOT peptide array binding signal intensity
1,GKKVRPLLVLLLSRA,52.5

# Target: SpBbc1
# Assay: as above
# Procedure, shortened: as §1
row,Binder,SPOT peptide array binding signal intensity
1,GKKVRPLLVLLLSRA,0.5

# Target: SpBzz1-D1
# Assay: as above
# Procedure, shortened: as §1
row,Binder,SPOT peptide array binding signal intensity
1,GKKVRPLLVLLLSRA,21.5

# Target: SpBzz1-D2
# Assay: as above
# Procedure, shortened: as §1
row,Binder,SPOT peptide array binding signal intensity
1,GKKVRPLLVLLLSRA,≤ 0

# Target: SpCyk3
# Assay: as above
# Procedure, shortened: as §1
row,Binder,SPOT peptide array binding signal intensity
1,GKKVRPLLVLLLSRA,7

# Target: SpHof1
# Assay: as above
# Procedure, shortened: as §1
row,Binder,SPOT peptide array binding signal intensity
1,GKKVRPLLVLLLSRA,157

# Target: SpHof1-2
# Assay: as above
# Procedure, shortened: as §1
row,Binder,SPOT peptide array binding signal intensity
1,GKKVRPLLVLLLSRA,27.8

# Target: SpHof1-3
# Assay: as above
# Procedure, shortened: as §1
row,Binder,SPOT peptide array binding signal intensity
1,GKKVRPLLVLLLSRA,758

# Target: SpHse1
# Assay: as above
# Procedure, shortened: as §1
row,Binder,SPOT peptide array binding signal intensity
1,GKKVRPLLVLLLSRA,1200

# Target: SpLsb1
# Assay: as above
# Procedure, shortened: as §1
row,Binder,SPOT peptide array binding signal intensity
1,GKKVRPLLVLLLSRA,≤ 0

# Target: SpLsb4
# Assay: as above
# Procedure, shortened: as §1
row,Binder,SPOT peptide array binding signal intensity
1,GKKVRPLLVLLLSRA,41

# Target: SpMyo1
# Assay: as above
# Procedure, shortened: as §1
row,Binder,SPOT peptide array binding signal intensity
1,GKKVRPLLVLLLSRA,3.75

# Target: SpNbp2
# Assay: as above
# Procedure, shortened: as §1
row,Binder,SPOT peptide array binding signal intensity
1,GKKVRPLLVLLLSRA,1290

# Target: SpPex13
# Assay: as above
# Procedure, shortened: as §1
row,Binder,SPOT peptide array binding signal intensity
1,GKKVRPLLVLLLSRA,3

# Target: SpRvs167
# Assay: as above
# Procedure, shortened: as §1
row,Binder,SPOT peptide array binding signal intensity
1,GKKVRPLLVLLLSRA,6.83

# Target: SpSla1-D1-D2
# Assay: as above
# Procedure, shortened: as §1
row,Binder,SPOT peptide array binding signal intensity
1,GKKVRPLLVLLLSRA,1

# Target: SpSla1-D3
# Assay: as above
# Procedure, shortened: as §1
row,Binder,SPOT peptide array binding signal intensity
1,GKKVRPLLVLLLSRA,≤ 0
